A selection: hits, their analogues and other compounds. The true share with any hit is near 1.6%.
KCNQ2 enhance: enhances the rat KCNQ2 potassium channel; O88943; CHO-K1 KCNQ2, FluxOR thallium flux fluorescence; stronger effect = higher value; 0.54% of 310,000 active; B-score at 10 µM;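 active = fluorescence ratio B-score at least 3 SD of library B-scores, with initial fluorescence B-score within 3 of them, cut at about 5.3 in these data; same plate scores as AID 2156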;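 note: B-score of peak minus minimum over baseline fluorescence ratio after K+ and Tl+ stimulus; positive B-score means potentiation of KCNQ2 with more thallium influx and brighter signal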
KCNQ2 block: inhibitors of rat KCNQ2 potassium channel. AID 2156. O88943. 1.1% of 310,000 active. CHO-K1 KCNQ2, FluxOR thallium flux, 20 min; stronger effect = lower value. B-score at 10 µM;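 active = fluorescence ratio B-score at most minus 3 library SDs, with starting brightness B-score within 2 library SDs, cut at about -5.5 in these data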
KCNQ2 inh conf: confirmation of rat KCNQ2 potassium channel inhibitors; AID 493025; 57% of 1,000 active; shares compounds with KCNQ2 block; activity change, negative = inhibition, % at 10 µM; KCNQ2-expressing cells, thallium flux, inhibition; stronger effect = lower value;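 note: 0% = vehicle wells and values are ratio percent relative to vehicle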
KCNQ1 spec: KCNQ2 inhibitor that also affects human KCNQ1 channel. shares compounds with KCNQ2 block. KCNQ1-expressing cells, FluxOR thallium flux fluorescence; stronger effect = lower value. activity change, negative = inhibition, % at 10 µM. 15% of 1,000 active. AID 493026;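 active = activity change at least 3 SD of negative controls below their mean in both duplicate wells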;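 note: CHO cells stably transfected with KCNQ1 and depolarized by potassium stimulus; peak minus minimum fluorescence over baseline after thallium addition; 0% = vehicle negative control and -100% = blank without thallium stimulus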
CHO Tl ctr: counter-screen for KCNQ2 inhibitors: effect in parental CHO cells. shares compounds with KCNQ2 block. 14% of 1,000 active. thallium flux counter-screen; stronger effect = lower value. AID 493029. activity change, % at 10 µM;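 note: 0% = vehicle negative controls with stimulus buffer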
KCNQ2 patch conf: rat KCNQ2 inhibition confirmed by electrophysiology; shares compounds with KCNQ2 block; KCNQ2-expressing cells, automated patch clamp current; calls only at 10 µM; 49% of 550 active
Starred values were filed as active, the others as inactive; i = inactive; · = no result shown; + = active, no number. Unless noted, the rule behind the calls is not given here.

SMILES | KCNQ2 enhance | KCNQ2 block | KCNQ2 inh conf | KCNQ1 spec | CHO Tl ctr | others
C/C(=N\NC(=O)c1nn(C)c(C)c1Br)c1ccc(NC(=O)C2CCCC2)cc1 | 0.89 | i | · | · | ·
CC(=O)C1=C(C)NC(SCC(=O)c2ccc(F)cc2)=C(C#N)C1c1ccco1 (stereo not given) | 4.8 | i | · | · | ·
COc1cc(C2CC(=O)Nc3ccccc3S2)cc(OC)c1OC (stereo not given) | -8.5 | -8.5* | i | i | i
CCN(CC)CC(=O)Nc1sc(C)cc1C(=O)c1ccccc1 | · | i | · | · | ·
COc1ccc2oc(C(=O)N3CCN(c4ncccn4)CC3)c(C)c2c1 | 0.12 | i | · | · | ·
O=C(COc1ccccc1)NCCSCc1ccccc1Cl | · | i | · | · | ·
C/C(=N\NC(=O)c1cccc(S(=O)(=O)N2CCCC2)c1)c1ccc(F)cc1 | 0.51 | i | · | · | ·
Cc1nc2cc(NCc3nc4ccccc4n3Cc3ccccc3)ccc2n1C | · | i | · | · | ·
O=C(COc1ccc(F)cc1)N(c1ccccn1)C1CCCCC1 | -6.8 | -6.8* | -28%* | i | i | KCNQ2 patch conf=+
CCOc1ccc(/C(C)=N\NC(=O)Cc2ccccc2)cc1 | 0.91 | i | · | · | ·
CC1CN(C(=O)c2cc(-c3ccc(Cl)s3)nc3ccccc23)CC(C)O1 (stereo not given) | -8.5 | -8.5* | -33%* | i | i | KCNQ2 patch conf=+
O=C(OCC(=O)N(CCc1ccccc1)Cc1ccccc1)c1ccccc1O | -7.2 | -7.2* | i | i | i
CC(OC(=O)c1nc(-c2ccccc2)n(-c2ccccc2)n1)C(=O)Nc1cc(Cl)cc(Cl)c1 (stereo not given) | -6.9 | -6.9* | i | i | i
COc1c(Cl)cc(-c2noc(C)c2C(=O)NCc2ccccc2)cc1Cl | 4.4 | i | · | · | ·
Cc1cccc(NCc2nc3ccccc3n2Cc2ccccc2)c1 | -8.4 | -8.4* | i | i | i
COc1ccc2oc(C(=O)OCC(=O)Nc3ccc(NC(C)=O)cc3)c(C)c2c1 | · | i | · | · | ·
COc1ccccc1NC(=O)CCNS(=O)(=O)c1ccc2c(c1)CCN2C(C)=O | · | i | · | · | ·
CCC(=O)NC(=S)Nc1ccc(NC(=O)COc2ccc(Cl)c(C)c2)cc1 | 0.07 | i | · | · | ·
O=C(COc1ccc2c(c1)OCO2)NC12CC3CC(CC(C3)C1)C2 | · | i | · | · | ·
O=S(=O)(c1ccc(Cl)s1)N1CCC(Cc2ccccc2)CC1 | -7.4 | -7.4* | i | i | i
COc1ccccc1CNC(=O)COC(=O)c1cccc(S(=O)(=O)N2CCCC2)c1 | 0.01 | i | · | · | ·
Cc1ccc(Sc2ccc(NC(=O)c3ccc(S(C)(=O)=O)cc3Cl)cc2)cc1 | -8.8 | -8.8* | i | i | i
COc1ccccc1-n1c(SC)nc2c(sc(=S)n2-c2ccccc2)c1=O | 1 | i | · | · | ·
CCOC(=O)c1cc2c(nc1C)-c1cc(Cl)cc(Cl)c1OC2O (stereo not given) | · | i | · | · | ·
CCOc1ccc(C(=O)Nc2cccc(-c3nc4cccnc4o3)c2)cc1Cl | -10 | -10* | i | i | i
SMILES | KCNQ2 enhance | KCNQ2 block | KCNQ2 inh conf | KCNQ1 spec | CHO Tl ctr | others
CCn1ccnc1CNC(=O)c1ccc(OC2CCN(C(=O)COC)CC2)cc1 | 0.02 | i | · | · | ·
C/C(=N\Nc1nc(N2CCCCC2)nc(N2CCOCC2)n1)c1ccccc1O | · | i | · | · | ·
CSC(=O)NC(=O)NC(=O)c1ccc([N+](=O)[O-])cc1 | 0.93 | i | · | · | ·
COc1ccc(S(=O)(=O)NCc2cccnc2)cc1C(=O)Nc1ccccc1 | 1.9 | i | · | · | ·
O=C(NCCN1CCOCC1)c1ccc(Cl)c(S(=O)(=O)N2CCOCC2)c1 | · | i | · | · | ·
CCC(C)Sc1cccc(-c2nc3ccc(Cl)cn3c2NCc2ccccc2)c1 (stereo not given) | -7.3 | -7.3* | -33%* | -38%* | -25%* | KCNQ2 patch conf=+
CCS(=O)(=O)c1ncc(Cl)c(C(=O)Nc2ccc(S(=O)(=O)N3CCC(C)CC3)cc2)n1 | · | i | · | · | ·
Cc1cc(C(=O)N2CCc3ccccc3C2)on1 | · | i | · | · | ·
CC(C)[C@H](NC(=O)N1CCn2c1nc1ccccc12)C(=O)NCc1ccccc1Cl | -8.1 | -8.1* | -34%* | -32%* | -24%* | KCNQ2 patch conf=+
Cc1cccc(N(C)S(=O)(=O)c2ccc(-c3cc(C)no3)s2)c1 | -7 | -7* | i | i | i
